Inconclusive results are not listed. The source made the active and inactive calls. Unless noted, calls follow the shape of the dose curve; as a rule, active = well fitted curve in the direction sought with a large enough effect in the repeat runs; inconclusive = weak or mixed curves; inactive = no such curve, though single readings can be large; an effect the other way counts as inactive or inconclusive.
What was measured:
[1] = qHTS assay for small molecule agonists of the p53 signaling pathway (AID 651631; calls by dose curve; also: nearly all actives have a fitted effect of over 15% in size)
Procedure, shortened: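 Beta-lactamase reporter activity under p53 response elements was quantified in HCT-116 cells by FRET fluorescence, following 16 h incubation with test compounds at 37 °C and 2 h substrate development at room temperature.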

[2] = qHTS assay for small molecules that induce genotoxicity in human embryonic kidney cells expressing luciferase-tagged ATAD5 (AID 651632); also: nearly all actives have a fitted effect of over 15% in size
Procedure, shortened: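 HEK293T cells carrying a luciferase reporter tagged to ATAD5 were exposed to compound or DMSO vehicle for 16 hr at 37C, 5% CO2. Amplite was added, and after 30 min at room temperature luciferase activity was read as a marker of ATAD5 induction.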

[3] = qHTS assay for small molecule agonists of the p53 signaling pathway - cell viability (AID 651633; calls by dose curve;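 also: p53RE-bla HCT reporter cells with a stable beta-lactamase p53 reporter; nearly all actives have a fitted effect of over 30% in size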)
Procedure, shortened: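 Viability counter-read: CellTiter-Glo luminescence (30 min, room temperature) in the same p53RE-bla plates. These plates had been exposed to compounds for 16 h at 37 C.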

[4] = qHTS assay for small molecules that induce genotoxicity in human embryonic kidney cells expressing luciferase-tagged ATAD5 - cell viability (AID 651634; calls by dose curve; also: nearly all actives have a fitted effect of over 25% in size)
Procedure, shortened: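 HEK293T cells expressing luciferase-tagged ATAD5 were exposed to compound or DMSO for 15.5 hr at 37C, 5% CO2. Viability was then read as live-cell protease activity by CellTiter-Fluor fluorescence after 30 min at 37C.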

[5] = qHTS assay for small molecule disruptors of the mitochondrial membrane potential - cell viability (AID 720634; calls by dose curve;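 also: human HepG2 liver cancer cells; nearly all actives have a fitted effect of over 20% in size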)
Procedure, shortened: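 HepG2 cells seeded overnight at 37 C, then exposed to compound or DMSO for 1 hr at 37 C, 5% CO2. m-MPI dye added, then CellTiter-Glo for 30 min at room temperature; viability read as ATP luminescence.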

[6] = qHTS assay for small molecule disruptors of the mitochondrial membrane potential (AID 720635); also: potency is read from the fitted curve at half-maximal effect
Procedure, shortened: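 Mitochondrial membrane potential tracked with Mito-MPS dye, red aggregates (ex 540/em 590 nm) against green monomers (ex 490/em 535 nm). Compound treatment 1 hr at 37C, dye 30 min in HepG2.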

[7] = qHTS assay to test for compound auto fluorescence at 590 nm (red) in HepG2 cells (AID 720674)
Procedure, shortened: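 Red autofluorescence (Ex/Em 540/590 nm, Rose Bengal sodium equivalents) was measured in HepG2 cells, 2,000 per well in MEM plus 10% FBS, plated overnight at 37 C. Readings were taken 1 hr after adding 23 nL compound or DMSO, at 37 C and 5% CO2.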

[8] = qHTS assay to test for compound auto fluorescence at 535 nm (green) in HepG2 cells (AID 720675)
[9] = qHTS assay to test for compound auto fluorescence at 460 nm (blue) in HEK293 cells (AID 720678)
Procedure, shortened: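 Blue-channel (Ex/Em 405/460 nm) intensity measured in HEK293 cultures after overnight compound exposure at 37C; signal expressed relative to triamterene. Cells plated 2,000 per well in 10% dialyzed FBS medium and allowed 4-5 hr to attach.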

[10] = qHTS assay to test for compound auto fluorescence at 590 nm (red) in HEK293 cells (AID 720679)
Procedure, shortened: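 Red-channel autofluorescence (Ex/Em 540/590 nm; Rose Bengal sodium reference) was measured after overnight 37C, 5% CO2 exposure of attached HEK293 cells, 2,000 per well in medium with 10% dialyzed FBS.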

[11] = qHTS assay to test for compound auto fluorescence at 535 nm (green) in HEK293 cells (AID 720680)
[12] = qHTS assay to test for compound auto fluorescence at 460 nm (blue) in HEK293 cell free culture (AID 720681)
Procedure, shortened: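 Blue fluorescence (Ex 405/Em 460 nm, triamterene-equivalent) was read immediately after pin transfer of compound or DMSO into medium (DMEM, 10% FBS) without cells.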

[13] = qHTS assay to test for compound auto fluorescence at 535 nm (green) in HEK293 cell free culture (AID 720682)
Procedure, shortened: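 Each library compound, or DMSO control, is added by pintool to medium alone, comprising DMEM and 10% FBS. Emission at 535 nm following 485 nm excitation is quantified against fluorescein.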

[14] = qHTS assay to test for compound auto fluorescence at 590 nm (red) in HEK293 cell free culture (AID 720683)
Procedure, shortened: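 Red-channel autofluorescence of compounds in culture medium (DMEM, 10% FBS), no cells, measured at 540/590 nm. Rose Bengal sodium is the reference fluorophore for equivalence.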

[15] = qHTS assay to test for compound auto fluorescence at 590 nm (red) in HepG2 cell free culture (AID 720684)
Procedure, shortened: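 Plate contents were MEM with 10% FBS plus test compound or DMSO, no cells. Fluorescence was recorded with 540 nm excitation and 590 nm emission.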

[16] = qHTS assay to test for compound auto fluorescence at 460 nm (blue) in HepG2 cell free culture (AID 720685)
Procedure, shortened: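 Compound (23 nL) or DMSO pinned into cell-free MEM with 10% FBS; blue fluorescence read at 405/460 nm excitation/emission, expressed as auto-fluorescence equivalency to triamterene.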

[17] = qHTS assay to test for compound auto fluorescence at 535 nm (green) in HepG2 cell free culture (AID 720686)
[18] = qHTS assay to test for compound auto fluorescence at 460 nm (blue) in HepG2 cells (AID 720687)
Procedure, shortened: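 Blue-channel autofluorescence (Ex/Em 405/460 nm, triamterene-equivalent) was measured after 1 hr compound exposure at 37 C, 5% CO2. Cells were HepG2, plated overnight at 37 C in MEM plus 10% FBS.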

[19] = molecular target: Glucocorticoid receptor (Homo sapiens) (UniProt P04150); experiment: qHTS assay to identify small molecule agonists of the glucocorticoid receptor (GR) signaling pathway (AID 720691; active = well fitted activation curve with a large enough effect in the signal ratio in the repeat runs, not every such curve was filed as active; the % refers to the signal ratio); details: GR-bla HeLa, beta-lactamase reporter ratio, 18 h; activation: at 62.4 µM (top of the series)
Chain of Glucocorticoid receptor (Homo sapiens) (P04150 whole entry, looked up): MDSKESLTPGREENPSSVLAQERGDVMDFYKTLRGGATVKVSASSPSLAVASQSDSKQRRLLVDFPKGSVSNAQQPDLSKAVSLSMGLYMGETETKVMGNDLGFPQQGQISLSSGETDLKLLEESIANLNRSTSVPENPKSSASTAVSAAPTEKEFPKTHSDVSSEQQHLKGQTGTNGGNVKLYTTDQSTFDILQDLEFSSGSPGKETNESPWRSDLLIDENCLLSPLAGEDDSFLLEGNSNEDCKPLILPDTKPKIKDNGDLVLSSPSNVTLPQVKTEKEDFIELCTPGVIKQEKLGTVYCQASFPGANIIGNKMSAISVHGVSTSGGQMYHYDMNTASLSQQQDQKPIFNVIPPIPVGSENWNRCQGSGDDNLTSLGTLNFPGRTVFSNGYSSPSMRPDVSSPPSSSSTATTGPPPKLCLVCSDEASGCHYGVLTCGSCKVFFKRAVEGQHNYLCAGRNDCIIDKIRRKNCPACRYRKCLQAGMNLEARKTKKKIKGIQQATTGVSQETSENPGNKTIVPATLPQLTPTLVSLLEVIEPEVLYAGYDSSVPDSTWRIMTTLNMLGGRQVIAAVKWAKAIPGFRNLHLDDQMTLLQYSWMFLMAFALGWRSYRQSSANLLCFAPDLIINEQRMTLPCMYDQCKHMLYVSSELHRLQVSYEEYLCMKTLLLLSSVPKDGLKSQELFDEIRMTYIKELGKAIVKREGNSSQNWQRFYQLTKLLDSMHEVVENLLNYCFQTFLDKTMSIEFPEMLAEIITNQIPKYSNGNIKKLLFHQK
Procedure, shortened: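 GR-bla HeLa cells (beta-lactamase reporter under glucocorticoid response element) were plated 4 h at 37 C/5% CO2, given compounds in DMSO, and incubated 18 h at 37 C. LiveBLAzer B/G FRET substrate was added for 2 h at room temperature, then fluorescence intensity read.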

[20] = molecular target: Glucocorticoid receptor (Homo sapiens) (UniProt P04150); experiment: qHTS assay to identify small molecule antagonists of the glucocorticoid receptor (GR) signaling pathway (AID 720692; active = well fitted inhibition curve with a large enough effect in the signal ratio in the repeat runs, not every such curve was filed as active; the % refers to the signal ratio)
Procedure, shortened: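 GR-bla HeLa cells (beta-lactamase reporter under glucocorticoid response element) were pre-plated 4 h at 37 C, treated with compounds plus 5 nM dexamethasone (final) for 18 h, then read by LiveBLAzer B/G FRET fluorescence after 2 h.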

Measured: Potency

CCOC(=O)COc1ccc2c(=O)cc(-c3ccccc3)oc2c1
inactive: [1] | [2] | [3] | [4] | [5] | [7] | [8] | [9] | [10] | [11] | [12] | [13] | [14] | [15] | [16] | [17] | [18] | [19] | [20]
active: [6] 7.5 µM

CSCCC(N)C(=O)O (stereo not given)
inactive: [1] | [2] | [3] | [4] | [5] | [6] | [7] | [8] | [9] | [10] | [11] | [12] | [13] | [14] | [15] | [16] | [17] | [19] | [20]

NC(=O)[C@H]1O[C@@H](O)[C@H](O)[C@@H](O)[C@@H]1O
inactive: [1] | [2] | [3] | [4] | [5] | [6] | [7] | [8] | [9] | [10] | [11] | [12] | [13] | [14] | [15] | [16] | [17] | [19] | [20]

CN[C@H](CC(C)C)C(=O)N[C@H]1C(=O)N[C@@H](CC(N)=O)C(=O)N[C@H]2C(=O)N[C@H]3C(=O)N[C@H](C(=O)N[C@@H](C(=O)O)c4cc(O)cc(O)c4-c4cc3ccc4O)[C@H](O)c3ccc(c(Cl)c3)Oc3cc2cc(c3O[C@@H]2O[C@H](CO)[C@@H](O)[C@H](O)[C@H]2O[C@H]2C[C@](C)(N)C(O)[C@H](C)O2)Oc2ccc(cc2Cl)[C@H]1O (stereo not given in full)
inactive: [1] | [2] | [3] | [4] | [5] | [6] | [7] | [8] | [9] | [10] | [11] | [12] | [13] | [14] | [15] | [16] | [17] | [18] | [19] | [20]

FC(F)(F)COCC(F)(F)F
inactive: [1] | [2] | [3] | [4] | [5] | [6] | [7] | [8] | [9] | [10] | [11] | [12] | [14] | [15] | [16] | [18] | [19] | [20]

Cc1ccc(C(C)(C)c2ccc(C)cc2)cc1
inactive: [1] | [2] | [3] | [4] | [5] | [6] | [7] | [8] | [9] | [10] | [11] | [12] | [14] | [15] | [16] | [17] | [18] | [19] | [20]

— PubChem BioAssay (Tox21)
